Compounds with a hit are over-represented: about 3.7% of the library has one in this group of screens.
TIM10 inh: growth inhibitors of TIM10 yeast strain; S. cerevisiae TIM10 strain growth, BacTiter-Glo luminescence, 24 h; inhibition, % at 10 µM; 1.4% of 330,000 active; AID 463195;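 active means inhibition of 40% or more at the single tested concentration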;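 further: wild-type TIM10 isogenic control strain grown at permissive 25 °C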
PfHsp90 set2: inhibits growth of yeast expressing Plasmodium falciparum Hsp90; S. cerevisiae expressing PfHsp90, BacTiter-Glo ATP, 48 h; yeast lacking PDR1 and PDR3 efflux regulators; inhibition, % at 9.4 µM; 0.32% of 310,000 active; AID 504621;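 active means every replicate shows inhibition above about 80%, whatever the replicate mean, limit read from the data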
tim10-1 inh: inhibits growth of tim10-1 mutant yeast; 2.2% of 330,000 active; S. cerevisiae tim10-1 ts strain growth, BacTiter-Glo, 24 h; AID 463190; inhibition, % at 20 µM;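 active means inhibition of at least 40%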;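 further: mutant grown at 25 °C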
NLRP3 yeast inh: inhibitors of NALP3 inflammasome in yeast | Yeast reconstituted NLRP3/ASC/caspase-1, beta-gal luminescence, 24 h | inhibition, % at 10 µM | 0.39% of 330,000 active | AID 2825;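 active means inhibition of 50% or more; inactive means inhibition below 50%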
tim23-1 inh: growth inhibitors of tim23-1 mutant yeast. S. cerevisiae tim23-1 growth, BacTiter-Glo luminescence, 24 h. inhibition, % at 20 µM. 1.3% of 330,000 active. AID 463212;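 active means growth inhibition of the mutant yeast at or above 50%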;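 further: temperature-sensitive mutant grown at 25 °C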
Hits are given with their value; – = inactive; · = not tested or not shown; + = active, no number.

SMILES	TIM10 inh	PfHsp90 set2	tim10-1 inh	NLRP3 yeast inh	tim23-1 inh
O=[N+]([O-])c1ccc2c(c1)-c1ccccc1C2=NO	·	104.6	·	·	·
CC(C)(C)C1CCC(=NNC(=O)c2ccco2)CC1 (stereo not given)	–	–	–	–	–
COc1ccc(NC(=S)Nc2ccc3snnc3c2)cc1	–	109.4	–	–	–
COc1ccc(S(=O)(=O)N(C)C[C@H]2Oc3c(NC(=O)CCC(F)(F)F)cccc3C(=O)N([C@H](C)CO)C[C@@H]2C)cc1	–	–	–	–	–
CNCc1cc(Br)c(OCC(=O)Nc2ccccc2OC)c(OC)c1	–	–	–	–	–
CN(C)CC1CC/C(=C\c2ccc(O)cc2)C1=O (stereo not given)	·	144.7	·	·	·
COc1ccc(C(=O)O/N=C(\N)c2ccc(OC)c(OC)c2)c(OC)c1	–	–	–	–	–
COc1ccc(C(=O)O/N=C2\C(=O)N(C)c3ccccc32)cc1	–	105	–	–	–
O=C(NC1CCN(S(=O)(=O)c2ccccc2F)CC1)c1cccnc1	–	–	–	–	–
CC(C)(C)C(=O)C(CO)(Oc1ccc(Cl)cc1)n1cncn1 (stereo not given)	–	88.9	–	–	–
O=C(Cc1c(F)cccc1Cl)NNC(=O)c1cccs1	–	–	–	–	–
CN(Cc1ccccc1)C(=O)CCS(=O)(=O)c1cc2c(cc1Cl)NC(=O)CO2	–	–	–	–	–
CC1(C)N=C(SCC(=O)Nc2ccc(Cl)cc2Cl)C(c2ccccc2)=N1	–	99	–	–	–
CC(=O)O[C@H]1[C@H](O)[C@H](Oc2c(O)c(C)c3c4c2[C@@H](C)CC[C@@H]4[C@@H](C)C[C@H]3C=C(C)C)O[C@@H](C)[C@H]1O	–	118.1	–	–	–
O=C(COC(=O)c1ccc(S(=O)(=O)Nc2ccccc2)cc1)NCCC1=CCCCC1	–	–	–	–	–
O=C(C[C@H]1C/C=C\CC[C@@H](Cc2ccc(F)cc2)C(=O)OCCNC1=O)NCCO	–	–	–	–	–
O=[N+]([O-])c1ccc(O)c(/C=N/Nc2ccccn2)c1	·	111	·	·	·
C[C@H](CO)N1C[C@H](C)[C@@H](CN(C)C(=O)Nc2ccc3c(c2)OCO3)Oc2c(NC(=O)Nc3ccc(C(F)(F)F)cc3)cccc2C1=O	–	–	–	–	–
O=C1C(Cl)=C(NCCc2ccccc2)C(=O)c2ccccc21	·	116.4	·	·	·
COc1ccc(N(C(=O)c2ccncc2)S(=O)(=O)c2ccccc2)cc1	–	193.9	–	–	–
CC(=O)c1ccc(NC(=O)CN2C(=O)NC(C)(c3ccc4c(c3)OCCO4)C2=O)cc1 (stereo not given)	–	–	–	–	–
CC(=NNC(=S)N(Cc1ccccn1)Cc1ccccn1)c1cnccn1	·	110	·	·	·
CC(C)c1ccc(NC(=O)C2CCC(CNC(=O)[C@@H]3Cc4ccccc4CN3)CC2)cc1 (stereo not given in full)	–	–	–	–	–
O=C(/C(=C/O)N=Nc1cccc(C(F)(F)F)c1)c1ccccc1	–	108.2	–	–	–
CC(=NNC(=S)Nc1cccc(C)c1)c1ccccn1	·	112.3	·	·	·
SMILES	TIM10 inh	PfHsp90 set2	tim10-1 inh	NLRP3 yeast inh	tim23-1 inh
O=C(O)c1cc([N+](=O)[O-])ccc1N1CCC(Cc2ccccc2)CC1	–	–	–	–	–
Cc1ccc(S(=O)(=O)NCC23C=CC(O2)C2C(=O)N(c4ccccc4)C(=O)C23)cc1 (stereo not given)	–	106	–	–	–
C=CCn1c(C)nnc1SCC(=O)c1c(N)n(C2CC2)c(=O)[nH]c1=O	–	–	–	–	–
CCCCNc1nc(N)nc(-c2cc(Cl)ccc2O)n1	–	103.8	–	–	–
CC(C)C(=O)NNC(=O)c1c(O)c2ccccc2[nH]c1=O	–	–	–	–	–
O=C(N/N=C/c1sc2ccccc2c1O)c1cccc2ccccc12	·	104.2	·	·	·
CC(=O)C1=C(c2ccc(Br)cc2)C(=O)c2ccccc2C1=O	·	102	·	·	·
CCN(CC)S(=O)(=O)c1cccc(C(=O)NCC(c2ccccc2)N(C)C)c1 (stereo not given)	–	107	–	–	–
O=C(NCCc1ccccc1)C1CCN(S(=O)(=O)c2cccs2)CC1	–	–	–	–	–
O=C(NCC1CCCO1)c1cc([N+](=O)[O-])ccc1N1CCC(Cc2ccccc2)CC1 (stereo not given)	–	97.5	–	–	–
O=c1[nH]c(-c2ccccn2)nc(C(F)(F)F)c1Br	–	90.1	–	–	–
O=C(CSc1nc2nn(-c3ccccc3)c(=O)c-2c2n1CCCCC2)Nc1ccc(F)c(F)c1	–	·	–	–	–
O=C(NCCc1ccc(Cl)cc1)C1CCCO1 (stereo not given)	–	–	–	–	–
COc1ccccc1N=Nc1ccc(O)c2ncccc12	–	98.8	–	–	–
O=C1C=CC(=Nc2ccc(F)cc2)O1	·	118.6	·	·	·
Cc1nc2cc(N=NC3=C(O)CCCC3=O)ccc2s1	–	–	–	–	–
O=C(c1ccccc1)c1cc(Cl)ccc1N1C(=O)C=CC1=O	·	107.2	·	·	·
O=[N+]([O-])c1cc(Cc2ccccc2)cc(C=Nc2ccc(N3CCOCC3)cc2)c1O	·	106	·	·	·
CCOC(=O)/C(C#N)=C/c1ccc(OC)c(OC)c1	–	–	–	–	–
Cc1ccc(NC(=S)NCC23C=CC(O2)C2C(=O)N(c4ccc(C)cc4)C(=O)C23)cc1 (stereo not given)	–	107	–	–	–
Cc1ccc(-n2ncc3c2CCCC3NC(=O)c2ccccc2N2CCOCC2)cc1C (stereo not given)	–	114.0	–	–	–
Cc1cccc(C(=O)NC(=S)NNC(=O)Cc2ccccc2)c1	–	109	–	–	–
Oc1cccc2ccc(/C=C/c3ccccc3Br)nc12	–	98.3	–	–	–
Cc1ccc2c(c1)c(/C=C/c1cc[n+](C)cc1)c(C)n2C	–	–	–	–	–
CCC1=NN2C(=N)/C(=C\c3cccn3-c3ccc(C)cc3C)C(=O)N=C2S1	–	94	–	–	–
SMILES	TIM10 inh	PfHsp90 set2	tim10-1 inh	NLRP3 yeast inh	tim23-1 inh
COc1cc2cc(CCCOC(=O)c3ccc(C#N)cc3)oc(=O)c2cc1OC	–	–	–	–	–
C[C@@H]1CN([C@H](C)CO)C(=O)c2cc(NS(=O)(=O)c3ccc(F)cc3)ccc2O[C@@H]1CN(C)Cc1ccc(Cl)c(Cl)c1	–	–	–	–	–
COc1ccc(S(=O)(=O)N(C(=O)c2ccncc2)c2ccc(OC(=O)c3ccncc3)cc2)cc1	–	91.2	–	–	–
COc1ccc(S(=O)(=O)N2CCN(C(=O)c3cnc(C)cn3)CC2)cc1	–	–	–	–	–
Cc1ccc(C(=O)ONC(=O)c2ccc(Cl)cc2)cc1[N+](=O)[O-]	–	108	–	–	–
CC(C)(C)c1cc(-c2nc(N)nc(N)n2)c(O)c(C(C)(C)C)c1	–	+	–	–	–
Cc1ccc(C2=NC(C)(C)N=C2SCC(=O)Nc2ccc(Cl)cc2)cc1	–	134	–	–	–
O=C(O)c1ccc(N/N=C/c2ccc(-c3ccccc3)cc2)cc1	·	98	·	·	·
CCOC(=O)COc1ccc2ccccc2c1/C=C/[N+](=O)[O-]	·	104.5	·	·	·
CC(=C/c1ccco1)/C=N/NC(=O)c1nnn(-c2nonc2N)c1CN(C)C	–	–	–	–	–
COc1ccc(CSc2nc(C)[nH]c2[N+](=O)[O-])cc1[N+](=O)[O-]	–	–	–	–	–

High-throughput results from PubChem.
